# Experimental data as given in the supplement of paper PMC6555819.
# Tests used:
# Assay in all cases: PBM binding z-score (relative to random genomic background probes); higher = stronger binding; sequences stand for … in GC…GCGATTGACAGCGTAGAATGAAGG
# [1] = test system: PPARg:RXRa DBDmut IVT, anti-RXR (DBD mutation: RXRa K156A/R161A, NR concentration 270 nM, RXRa partner concentration 90 nM)
# In short: (§1)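 For binding z-scores, the reference was random background probes on custom Agilent 4×180K protein-binding microarrays. These arrays were incubated 1 h with ligand-free nuclear receptor dimers in PBS pH 7.4, 2% milk, 0.02% Triton X-100, 1 mM DTT, 0.2 mg/mL BSA and 0.4 mg/ml salmon testes DNA. Fluorescence was scanned after antibody detection of each partner (one per run) and regression-normalized.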
# [2] = test system: PPARg:RXRa IVT, anti-PPARg (NR concentration 270 nM, RXRa partner concentration 90 nM)
# In short: as §1
# [3] = test system: PPARg DBDmut:RXRa IVT, anti-PPARg (DBD mutation: PPARg1 K132A/R137A, NR concentration 270 nM, RXRa partner concentration 90 nM)
# In short: as §1
# [4] = test system: PPARg DBDmut IVT, anti-PPARg (DBD mutation: PPARg1 K132A/R137A, NR concentration 270 nM)
# In short: as §1
# [5] = test system: PPARg homodimer (NR concentration 180 nM)
# In short: as §1
# [6] = test system: PXR:RXRa (NR concentration 270 nM, RXRa partner concentration 90 nM)
# In short: as §1
# [7] = test system: PXR homodimer (NR concentration 270 nM)
# In short: as §1
# [8] = test system: RARa:RXR (NR concentration 270 nM, RXRa partner concentration 90 nM)
# In short: as §1
# [9] = test system: RARa homodimer (NR concentration 270 nM)
# In short: as §1
# [10] = test system: RARb:RXRa (NR concentration 270 nM, RXRa partner concentration 90 nM)
# In short: as §1
# [11] = test system: RARb homodimer (NR concentration 270 nM)
# In short: as §1
# [12] = test system: RARg:RXRa (NR concentration 270 nM, RXRa partner concentration 90 nM)
# In short: as §1
# [13] = test system: RARg homodimer (NR concentration 270 nM)
# In short: as §1
# [14] = test system: RXRa DBDmut IVT, anti-RXR (DBD mutation: RXRa K156A/R161A, NR concentration 90 nM)
# In short: as §1
# [15] = test system: RXRa homodimer (NR concentration 180 nM)
# In short: as §1
# [16] = test system: THRa:RXRa (NR concentration 90 nM, RXRa partner concentration 90 nM)
# In short: as §1
# [17] = test system: THRa homodimer (NR concentration 90 nM)
# In short: as §1
# [18] = test system: VDR homodimer (NR concentration 270 nM)
# In short: as §1
Sequence,PBM binding z-score [1],PBM binding z-score [2],PBM binding z-score [3],PBM binding z-score [4],PBM binding z-score [5],PBM binding z-score [6],PBM binding z-score [7],PBM binding z-score [8],PBM binding z-score [9],PBM binding z-score [10],PBM binding z-score [11],PBM binding z-score [12],PBM binding z-score [13],PBM binding z-score [14],PBM binding z-score [15],PBM binding z-score [16],PBM binding z-score [17],PBM binding z-score [18]
TATACTGGGTCAAAGGCCAGAGTACGAATGTCGA,6.17,7.37,3.19,3.85,5.01,2.33,0.331,3.3,0.721,3.59,2.9,3.96,3.88,0.958,3.99,2.24,0.212,1.37
GCTATTAGGTGAAAGGGCAACCGAATGATTCTCG,6.66,6.05,0.769,0.0827,1.6,1.48,0.0465,2.47,0.772,2.48,2.47,2.34,1.75,0.924,2.35,2.04,0.498,0.381
CTAACTAGGTCACCGGAAGGTCAAAGTCCGCATG,8.81,9.32,3.69,4.14,5.86,6.02,2.05,7.24,1.84,5.55,5.66,8.24,7.39,2.16,6.18,4.48,2.98,2.9
CGAACTATGTCAAGGACAGTGAATCTCCGCACGC,3.57,2.11,-0.346,0.361,0.224,-0.112,0.37,0.29,0.0991,0.88,0.507,0.587,0.808,0.328,0.197,1.76,1.21,-0.0899
AATACAGGGTCACTAGGTCAGAGTAGGTACGAAT,5.74,6.99,2.72,2.61,4.65,4.34,1.23,5.62,1.85,4.67,4.58,6.39,6.22,2.99,6.66,3.92,2.23,3.55
CCTTACGGGTCACGGTTATAGCACGGGTGGTACG,3,4.79,0.0456,-0.518,2.07,3.68,-0.0861,4.84,0.629,4.37,3.58,5.47,5.06,0.501,6.44,3.28,0.418,1.26
AAAATGAGGTTAAGATCAGGGAAACAGAATACAT,3.27,3.78,1.96,0.972,1.85,1.26,0.646,2.48,0.889,2.04,1.03,2.28,1.37,1.32,2.73,2.75,0.772,0.778
ACTCGGAGGATAAAGGTCAGAGCTACGCCAGTGA,0.595,3.02,-0.0489,0.296,4.61,3.25,0.221,4.24,2.08,4.01,3.89,4.72,4.44,0.655,4.43,2.69,0.203,0.801
CCTAGCAGGCCACGGTCACTCAAGCATTTCGCTT,2.28,1.83,-0.92,-1.29,0.115,-0.147,-0.385,0.307,-0.0441,1.95,1.74,0.739,1.19,0.229,0.221,0.45,0.288,-0.0513
AGTCAAAGTTCAGGACGAGGTAATGTAAAGCACG,-0.319,1.45,-0.174,0.146,1.53,3.18,1.4,2.5,0.661,4.23,3.05,4.89,4.72,3.05,3.37,3.5,1.44,2.1
ACTAGTAGGCCAAGGGTCACTCAAGATTAGTCCG,5.4,6.33,0.82,1.01,2.17,3.24,-0.0548,4.2,0.166,3.61,3.88,4.22,4.21,0.602,4.54,2.6,0.197,1.36
TCTCGGAGGACACGAAGGTCAAAGCTTTCCAGAG,1.76,1.71,-0.973,-1.26,1.25,3.68,2.71,3.62,0.304,3.66,4.15,4.3,4.3,1.15,3.26,3.4,1.44,2.67
TCATATAGGTAATAGGTGAAAGTCGGTGTGGTAA,4.73,4.33,0.889,1.42,1.61,0.866,0.435,1.56,1.65,0.581,0.632,0.482,0.284,1.59,1.53,0.534,0.384,0.435
GATTCAGGGTCAGCTAGAGGCCAGAGTATGGAAA,1.78,3.04,0.184,-0.207,2.1,3.77,0.432,4.59,0.68,4.5,3.87,7,5.09,1.93,4.72,3.52,1.01,0.938
